This is an account of results in PubChem BioAssay AID652054 (National Center for Advancing Translational Sciences (NCATS), 2013).

Hit rate of the full screen: of about 360,000 compounds, about 9,100 (2.5%) were called active. About 4% were inconclusive and are not listed. Only a selection was taken, and actives are over-represented in it overall. A number with no mark means an inactive call. No stated cut-off is given here; in the data, active means max response below about -50%; inconclusive means no clear call, values can overlap the other calls; inactive means above that.
On the % scale 0 is the no-effect control and ±100 the full control effect.

The experiment deals with D(3) dopamine receptor (Homo sapiens) (UniProt P35462). Kind of experiment: qHTS of D3 Dopamine Receptor Antagonist: qHTS. The following applies: D3R cells, DiscoveRx beta-arrestin luminescence, antagonist mode; stronger effect = lower value. The source says: D3 DARs represent a very important target for the treatment of several neuropsychiatric disorders. Indeed, one of the most promising therapeutic applications for the D3 DAR is in the area of addiction and related disorders. […] These findings have been observed with a number of addictive substances including cocaine, amphetamine, nicotine, and alcohol. […] Antagonism of the D3 DAR may also be therapeutic in the treatment of schizophrenia or psychosis. […] Since the D3 DAR is expressed in areas of the CNS associated with the control of mood and emotion, it has been hypothesized that selective antagonism of the D3 DAR may be effective in treating psychosis without inducing the motor side effects typically seen with D2 DAR antagonists.
D(3) dopamine receptor (Homo sapiens), sequence (P35462 whole entry, looked up): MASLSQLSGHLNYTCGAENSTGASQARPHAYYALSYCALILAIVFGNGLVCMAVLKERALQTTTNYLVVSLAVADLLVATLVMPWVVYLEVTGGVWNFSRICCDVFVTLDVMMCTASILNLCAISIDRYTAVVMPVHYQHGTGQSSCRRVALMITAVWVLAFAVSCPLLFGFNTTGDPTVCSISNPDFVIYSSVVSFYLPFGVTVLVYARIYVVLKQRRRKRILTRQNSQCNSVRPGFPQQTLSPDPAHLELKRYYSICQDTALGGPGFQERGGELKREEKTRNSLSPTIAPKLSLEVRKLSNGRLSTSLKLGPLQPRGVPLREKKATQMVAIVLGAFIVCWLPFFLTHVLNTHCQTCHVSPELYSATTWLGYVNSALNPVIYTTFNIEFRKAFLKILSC
This part of the project aims to discover novel antagonist.
NIH Chemical Genomics Center [NCGC]
NIH Molecular Libraries Probe Centers Network [MLPCN]
Assay Submitter (PI): David Sibley, NINDS
Freshly passaged cells are plated in 1536 well white, solid bottom plates at a density of 1500 cells/well in 3microl of complete media. After an overnight incubation at 37 degrees C in 5% CO2, cells are loaded with 23nl of test compound from the compound library (as well as dopamine controls) using a 1536 pintool and incubated at 37 degrees C for 90 minutes. Two microliters of DiscoveRx reagent is then added to all cells, and they are incubated for an additional 30 - 60 minutes at room temperature. Following incubation, luminescence is measured on a ViewLux CCD-based luminometer reader using a 20 sec exposure time.
(Quantitative high-throughput screening tests each substance at several concentrations.)
On to `CC(C)Oc1cccc(C(=O)C2CCCN(C3CCOCC3)C2)c1` (configuration not stated), for which the max response, negative = inhibition is -5.82%. The value for `CC(C)c1ccc(O)c(CN2CCN(c3ccccc3)CC2)c1` was -71% (active).

For `CCOc1ccc(CN(CCCl)CCCl)cc1C(=O)OC`, the max response, negative = inhibition is -27.4%.

On to `CCN1CCN(Cc2cc(OC)c3c(c2)OCO3)CC1`, for which the max response, negative = inhibition is 2.18%. Take `O=C(CCN1CCCCC1)NCC(=O)Nc1ccc(Br)cc1C(=O)c1ccccc1`: the max response, negative = inhibition was -29.9%. Regarding `Cc1ccc(Cn2c(C)c3cnn(CC(=O)N4CCC5(CC4)OCCO5)c(=O)c3c2C)cc1`, the max response, negative = inhibition is 3.94%. Consider `CC1CCC(N(C)C2CCN(C)CC2)CC1` (configuration not stated), for which the max response, negative = inhibition was -17.4%. Regarding `Fc1ccc(N2CCN(Cc3ccc4c(c3)OCO4)CC2)cc1`, the max response, negative = inhibition was -111% (active). On to `CC(C)c1ccc(OCC(=O)N2CCCN(C)CC2)cc1`, for which the max response, negative = inhibition is -7.58%. Regarding `CCC(=O)CC(c1ccc([N+](=O)[O-])cc1)c1c(O)c2ccccc2oc1=O` (configuration not stated), the max response, negative = inhibition was -88.6% (active). For the molecule `O=[N+]([O-])c1ccc(C2C3C(c4ccccc4)=NC4(CCCCC4)N32)cc1` (configuration not stated), the max response, negative = inhibition is 4.9%.

As for `CCN1CC2C3CCC(C)(O3)C2C1` (configuration not stated), the max response, negative = inhibition was -7.4%. `c1cncc(CNCCc2c[nH]c3ccccc23)c1`: the max response, negative = inhibition is 14.8%. Regarding `O=C1C2CCN(CC2)C1(CO)CO`, the max response, negative = inhibition is 5.89%. With `CN1CCC(OC(=O)c2cccc(F)c2)CC1` the figure was -13.8%. Regarding `CCC/C(=N\O)c1c[nH]c2ccccc12`, the max response, negative = inhibition is -19.7%. In the case of `Cc1cc(=O)oc2c(C)c(OCC(=O)N3CCN(Cc4ccc5c(c4)OCO5)CC3)ccc12`, the max response, negative = inhibition is 0.853%. For the molecule `CC1(C)Cc2c(C#N)c(N3CCNCC3)nc(-c3ccco3)c2CS1`, the max response, negative = inhibition is -15.4%.

For the molecule `O=P(OC1=CCCCC1)(c1ccccc1)c1ccccc1`, the max response, negative = inhibition was 16.2%.

Regarding `CCN1CCN(C(=O)Cc2coc3cc(C)cc(C)c23)CC1`, the max response, negative = inhibition was -9.21%. With `CCOC(=O)[C@]12Cc3cc(OC)ccc3[C@H]1N(C(C)C)C(=O)c1ccccc12` the figure was 0.502%; with `C[C@H]1CN([C@@H](C)CO)C(=O)CCCn2nncc2CO[C@H]1CN(C)C(=O)Oc1cccc2ccccc12`, 27%. Take `CN(C)CC1Oc2ccccc2OC1(O)c1ccccc1` (configuration not stated): the max response, negative = inhibition is -95.3% (active). In the case of `CCn1cc(CN2CCCC(C(=O)c3cccc(C(F)(F)F)c3)C2)cn1` (configuration not stated), the max response, negative = inhibition was -84.1% (active).

Turning to `COC(=O)C[C@H]1CC[C@H]2NC[C@@H](O)COC[C@@H]2O1`, the max response, negative = inhibition was 0.0579%. As for `O=C(N/N=C/c1c(O)n(C2CC2)c(=S)[nH]c1=O)c1ccccc1`, the max response, negative = inhibition is -25.4%. Regarding `CCOC(=O)CC(SP1(=S)OCC2(CCCCO2)C(C2CCCCO2)O1)C(=O)OCC` (configuration not stated), the max response, negative = inhibition was 0.24%. As to `Cn1cc(C(=O)OCC(=O)N2CCCC2)c2ccccc21`, the max response, negative = inhibition was 0%. Consider `CC(C)n1c(=O)c(C=Nc2ccc(Br)cc2)c(O)n(Cc2ccco2)c1=O`, for which the max response, negative = inhibition is -0.258%. As for `COc1ccc(C(=O)C2CN(C)CC2C(=O)c2ccc(OC)cc2)cc1` (configuration not stated), the max response, negative = inhibition was -1.15%. In the case of `O=C1NCN(c2ccccc2)C12CCN(C(c1cccs1)c1nnnn1C1CCCCC1)CC2` (configuration not stated), the max response, negative = inhibition was -8.63%. In the case of `COc1ccc(C2C=C(C)Oc3c2c(=O)oc2ccccc32)cc1OC` (configuration not stated), the max response, negative = inhibition was 1.55%. For `Cc1cccc(NC(=O)N2CC3CC(C2)c2cccc(=O)n2C3)c1` (configuration not stated), the max response, negative = inhibition was 8.44%. The value for `Cc1cc2ccccn2c1C(C[N+](=O)[O-])c1c(F)cccc1Cl` (configuration not stated) was -52.4% (active). With `COC1=C[C@@H]2[C@@H]3Cc4ccc(OC)c(O)c4[C@]2(CCN3C)CC1=O`, the max response, negative = inhibition is 2.57%. The value for `CN(C)CCN(CC1CCCN(Cc2ccccc2F)C1)C(=O)Cc1ccc(F)c(F)c1` (configuration not stated) was -0.712%; that for `COc1ccccc1CN1CCN(C(=O)Cc2ccccc2)CC1` was -24%; that for `Oc1cc2c(cc1CN1CCN(c3ccccc3)CC1)OCO2` was -71.5% (active). With `COc1ccc(-n2nnnc2C(c2cccc3ccccc23)N2CCC(n3c(=O)[nH]c4ccccc43)CC2)cc1` (configuration not stated), the max response, negative = inhibition is 117%. With `CCOC(=O)[C@]12Cc3ccccc3[C@H]1N(C1CCCCC1)C(=O)c1cc(OC)ccc12`, the max response, negative = inhibition is -14.9%. The value for `COc1ccc2c(c1O)-c1cccc3c1[C@@H](C2)N(C)CC3` was -64.4% (active); that for `CC(C)c1ccc(OCC(=O)N2CCN(C)CC2)c(Br)c1` was -52% (active). `CC(Cc1ccccc1)NCCC(c1ccccc1)c1ccccc1` (configuration not stated): the max response, negative = inhibition is -75.4% (active).

As to `COC(=O)CN(CCCl)P1(=O)OCCCN1CCCl` (configuration not stated), the max response, negative = inhibition is 9.55%. As for `CC(=O)N1CN2CN(C(C)=O)CC(C(=O)c3ccc(Br)cc3)(C2)C1`, the max response, negative = inhibition is 2.09%. As for `c1cncc(CNC2=NCCC2)c1`, the max response, negative = inhibition is -0.0969%. On to `Clc1cccc(Cl)c1Cl`, for which the max response, negative = inhibition was -21.5%.
